RORg inh – qHTS for inhibitors of ROR gamma transcriptional activity; AID 2551, 2010; Drosophila S2 Gal4-RORgamma UAS-luciferase reporter, 20 h; Potency, µM (series often up to 53.6 µM), without a hit: at the top dose activity change, negative = inhibition, most hits filed as inhibitors; Nuclear receptor ROR-gamma (Mus musculus), P51450; 5.4% of 310,000 active; note: potency is the fitted concentration of half-maximal effect; % is set by controls: 0 for no effect and ±100 for the full control effect; nearly all actives have a fitted effect of over 60% in size
Target sequence (P51450 whole entry, looked up, the tested form may be a part): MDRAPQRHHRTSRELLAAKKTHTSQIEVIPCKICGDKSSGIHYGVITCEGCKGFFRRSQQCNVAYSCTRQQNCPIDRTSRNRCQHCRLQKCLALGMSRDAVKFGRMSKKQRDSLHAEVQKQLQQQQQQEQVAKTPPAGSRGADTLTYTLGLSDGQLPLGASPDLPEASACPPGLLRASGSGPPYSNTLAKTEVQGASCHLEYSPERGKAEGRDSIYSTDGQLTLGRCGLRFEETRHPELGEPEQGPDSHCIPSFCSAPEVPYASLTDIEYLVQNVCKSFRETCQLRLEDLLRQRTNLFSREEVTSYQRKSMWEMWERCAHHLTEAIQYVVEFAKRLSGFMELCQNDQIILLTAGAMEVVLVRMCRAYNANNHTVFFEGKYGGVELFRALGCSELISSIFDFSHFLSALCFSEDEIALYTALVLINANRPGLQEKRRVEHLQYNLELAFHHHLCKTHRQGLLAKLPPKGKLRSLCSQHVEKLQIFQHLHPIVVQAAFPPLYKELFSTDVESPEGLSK
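Read-out: Photinus luciferase luminescence; inhibitors lower reporter signal. Insect Schneider cells with Gal4-ROR gamma fusion under metallothionein promoter, UAS reporter; 700 uM final copper sulfate induction, 20 hr, ambient temperature.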
SW480 rereplic – A quantitative high throughput screen for small molecules that induce DNA re-replication in SW480 colon adenocarcinoma cells | SW480 DNA re-replication, Hoechst DNA content imaging, 48 h | Potency, µM (top dose mostly 46.1 µM), for inactives: top-dose re-replication activation, usual class: activators | 1.8% of 340,000 active | AID 624297, 2012; note: potency is the fitted concentration of half-maximal effect; % of control where 0% means no effect; nearly all actives have a fitted effect of over 55% in size
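Treated cells incubate 48 hr (37 C, 5% CO2), are stained 40 min with Hoechst, and nuclear fluorescence is enumerated; a rise in nuclei with high DNA signal marks re-replication.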
MCF10A rereplic – A quantitative high throughput screen for small molecules that induce DNA re-replication in MCF 10a normal breast cells; MCF 10A DNA re-replication, Hoechst nuclear intensity, 48 h; 2.9% of 350,000 active; Potency, µM (doses to about 46.1 µM), inactives show top-dose activity, positive = re-replication, actives largely listed as activators; note: potency is the fitted concentration of half-maximal effect; % of control where 0% means no effect; nearly all actives have a fitted effect of over 50% in size
VP16 counter – VP16 counterscreen qHTS for inhibitors of ROR gamma transcriptional activity; Drosophila S2 Gal4-VP16 UAS-luciferase, luminescence, 20 h; Potency, µM (doses to about 53.6 µM), for the others: at the highest dose activity, negative = inhibition, most hits filed as inhibitors; 3.5% of 310,000 active; AID 2546, 2010;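 note: Gal4-VP16 expression switched on by copper sulfate through the metallothionein promoter; potency is the fitted concentration of half-maximal effect; % is set by controls: 0 for no effect and ±100 for the full control effect; nearly all actives have a fitted effect of over 50% in size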
IL-1B inflam inh – qHTS for Inhibitors of Inflammasome Signaling: IL-1-beta AlphaLISA Primary Screen; 4.7% of 360,000 active; AID 743279, 2014; activity change, % at 57.5 µM; THP-1 LPS/ATP IL-1B secretion, AlphaLISA, 16 h; hits give low values; in the data active = activity change below about -50%; inconclusive = mostly about -30% to -49%; note: % is set by controls: 0 for no effect and ±100 for the full control effect
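Secreted IL-1B measured by AlphaLISA bead assay after 16 h compound exposure of THP-1 cells; compounds (final up to 57.5 uM) added 1 h before LPS (250 ng/mL) and ATP (1.25 mM) stimulation; lower signal means less secretion.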
* marks the source's active call; other numbers are inactive results; ? = inconclusive; nt = no result shown; [ ] = remark or other dose. An excerpt weighted towards active compounds, which were near 11% of everything screened. Unless noted, calls come from the whole dose curve; as a rule, active = well fitted curve in the direction sought with a large enough effect; inconclusive = small, poorly fitted or top-dose-only effect, or another doubt; inactive = no such curve, though single readings can be large; an effect the other way counts as inactive or inconclusive.

SMILES	RORg inh	SW480 rereplic	MCF10A rereplic	VP16 counter	IL-1B inflam inh
Cc1nn(C)cc1-c1n[nH]c(=S)n1-c1ccc(Cl)cc1	?	-698.0%	1.7%	-4.1%	25.9
Cc1cccc(N(CC(=O)NC2CCCCC2)C(=O)c2ccc(C)s2)c1	37.3%	7.31µM*	?	-0.2%	?
CC1CC1c1ccc(/C=C(\C#N)C(=O)Nc2ccccc2Cl)o1 (stereo not given)	?	4.2%	16.4µM*	26.2%	-16.5
COc1ccc(S(=O)(=O)NN(C)c2ncc(C(F)(F)F)cc2Cl)cc1	3.98µM*	16.3%	7.4%	?	19.3
CCN(CC)CCCNC(=O)c1ccc(OCC(=O)Nc2ccccc2C(F)(F)F)c(OC)c1	5.2%	?	18.4µM*	9.6%	-62.0*
C=CCN1C(=O)/C(=C/C(=O)OC)S/C1=N\NC(=O)c1ccccc1	7.94µM*	?	?	17.8µM*	-99.6*
Cc1ccccc1NC(=O)COc1coc(CN2CCN(c3ccccc3)CC2)cc1=O	nt	-23.6%	2.6%	nt	6.2
COc1cccc(-c2nc3ccccc3s2)c1	-24.2%	-2.8%	1.8%	?	0.0
Cn1c(-c2cccs2)nc2ccccc21	12.6µM*	-3.2%	-1.0%	4.8%	-5.0
Cc1[nH]nc2c1C1(CCN(C(=O)OCc3ccccc3)CC1)C(C#N)=C(N)O2	5.01µM*	-7.8%	11.0%	?	?
O=C(c1cnccn1)N1CCC2(CC1)CN(c1ccccn1)C2	-22.5%	nt	nt	8.8%	nt
Cc1cccc(N(Cc2ccccc2)C(=O)CCl)c1	10µM*	20.6%	?	-25.1%	-6.4
COc1ccccc1C1/C(=C(\O)c2ccc3c(c2)OCCO3)C(=O)C(=O)N1Cc1cccnc1 (stereo not given)	12.5%	?	-1.6%	-2.5%	4.8
NC(=O)CCCn1c(C(=O)c2cc(Cl)c(N)c(Cl)c2)c2ccc([N+](=O)[O-])cc2[n+]1[O-]	nt	20.6µM*	16.4µM*	nt	-10.3
Cc1nc(N2CCN(C)CC2)c2c(C)c(C(=O)Nc3ccc(F)cc3)sc2n1	23.2%	0.0%	-2.1%	3.3%	-78.4*
Cc1cccc(C)c1NS(=O)(=O)c1ccc(NC(=O)c2ccc(Cl)c([N+](=O)[O-])c2)cc1	101.8%	?	?	?	-90.3*
CCCN1C(=O)/C(=C/c2ccc(OCC(=O)OCC)cc2)NC1=S	?	?	-2.8%	-22.6%	10.1
CCCn1c(=O)c(C(=O)NNC(=O)c2ccc(Cl)cc2Cl)c(O)c2ccccc21	-42.6%	-1.5%	-0.4%	-15.1%	-7.3
O=C(COc1ccccc1)NC(=S)Nc1ccc(Br)cn1	12.6µM*	-3.2%	-2.5%	?	8.7
O=C(Cc1ccccc1)NNC(=S)Nc1ccc(Cl)cc1	?	0.517µM*	1.2%	?	7.2
O=C(CCCc1ccccc1)Nc1nccs1	nt	0.5%	1.1%	nt	-6.4
CCCCN1C(=O)/C(=C/C=C2\SCCN2C)SC1=S	?	8.1%	12.3%	7.0%	-50.3*
Cc1ccc(Cn2cccc(-c3nc4ccccc4s3)c2=O)cc1	18.8%	?	?	-2.7%	12.4
O=C1N(C2CCCC2)C[C@@H]2C[C@@H](c3cn[nH]c3-c3ccc(Cl)cc3)N3CCC[C@@]123	21.3%	12.4%	1.1%	-8.8%	-64.3*
Cc1ccn2c(NC(C)(C)C)c(-c3cccs3)nc2c1	11.2µM*	-34.5%	?	-16.6%	?
SMILES	RORg inh	SW480 rereplic	MCF10A rereplic	VP16 counter	IL-1B inflam inh
COc1cc(OC)cc(C2=Nn3c(nnc3-c3ccccc3O)SC2)c1	-1.9%	nt	nt	?	nt
CCN(CC)C(=O)[C@H]1CC(CC(=O)NCCCn2ccnc2)C(=O)N2CCc3c([nH]c4ccccc34)[C@]12C (stereo not given in full)	nt	-3.9%	48.5%	nt	7.5
CC(C)(C)OC(=O)N1CCN(C(=O)c2[nH]cnc2C(=O)N[C@@H](Cc2ccccc2)C(=O)OCc2ccccc2)CC1	11.2µM*	-2.3%	?	?	-64.5*
Cc1ccc(C(C(=O)NCC2CCCO2)N(Cc2ccccc2)C(=O)c2ccc(-c3ccccc3)[nH]2)o1 (stereo not given)	?	?	?	?	-78.6*
Cc1ccccc1Nc1c(-c2ccc(N3CCOCC3)cc2)nc2cnccn12	-16.6%	14.7%	?	11.3%	-26.6
O=C(N/N=C/c1ccc([N+](=O)[O-])cc1)c1cc2ccccc2o1	0.5%	-11.9%	-3.3%	-0.6%	10.5
Cn1cccc1/C=N/n1c(-c2ccc(Cl)cc2Cl)n[nH]c1=S	2.82µM*	-2.8%	5.1%	?	4.3
Cc1ccc(C)c(NC(=O)CN(C)C(=O)c2oc3c(Cl)cccc3c2C)c1	nt	?	?	nt	18.1
O=C(COc1ccc(S(=O)(=O)N2CCCCC2)cc1)N1CCCC1	-4.3%	-12.7%	-22.1%	3.2%	6.2
CCOC(=O)c1c(C)[nH]c(C(C)=NNC(=O)Cn2nc(C)cc2C)c1C	nt	-5.9%	-1.0%	nt	-18.4
COc1cccc2cc(-c3n[nH]c(=S)n3C)oc12	3.55µM*	15.2%	-1.4%	-19.4%[10 µM]	0.6
O=C(CN1CCC(Cc2ccccc2)CC1)NC(=O)NCc1ccccc1	16.2%	-2.4%	21.7%	1.7%	-51.8*
CCCS(=O)(=O)c1c(S(=O)(=O)CCC)c2c3ccccc3ccn2c1C(=O)OC	?	-13.1%	4.6%	1.8%	?
CC1(C(=O)Nc2cccc(OC(F)(F)F)c2)Cc2c(-c3ccc4c(c3)OCO4)ccnc2O1 (stereo not given)	nt	nt	nt	nt	89.5
COc1ccc(C(CCNCc2ccccc2)c2ccc(F)cc2)cc1 (stereo not given)	-6.1%	nt	10.0%	-7.5%	-5.6
O=Cc1cn(-c2ccccc2)nc1-c1cc2cc(O)ccc2oc1=O	14.5%	27.0%	-8.6%	-0.7%	48.4
COc1cccc(C(c2cccc(OC)c2)c2ccccc2C(=O)O)c1	nt	-0.5%	10.2%	nt	12.4
CC[C@H](C)[C@H](NC(=O)[C@H](CCC(=O)O)NC(=O)[C@H](CO)NC(=O)[C@@H](NC(=O)[C@H](C)N)C(C)C)C(=O)N[C@@H](CCC(N)=O)C(=O)N[C@@H](CC(C)C)C(=O)N[C@@H](CCSC)C(=O)N[C@@H](Cc1cnc[nH]1)C(=O)N[C@@H](CC(N)=O)C(=O)N[C@@H](CC(C)C)C(=O)NCC(=O)N[C@@H](CCCCN)C(=O)N[C@@H](Cc1cnc[nH]1)C(=O)N[C@@H](CC(C)C)C(=O)N[C@@H](C)C(=O)N[C@@H](CO)C(=O)N[C@H](C(=O)N[C@@H](CCC(=O)O)C(=O)N[C@@H](CCCNC(=N)N)C(=O)N[C@@H](CCSC)C(=O)N[C@@H](CCC(N)=O)C(=O)N[C@@H](Cc1c[nH]c2ccccc12)C(=O)N[C@@H](CC(C)C)C(=O)N[C@@H](CCCNC(=N)N)C(=O)N[C@@H](CCCCN)C(=O)N[C@@H](CCCCN)C(=O)N[C@@H](CC(C)C)C(=O)N[C@@H](CCC(N)=O)C(=O)N[C@@H](CC(=O)O)C(=O)N[C@H](C(=O)N[C@@H](Cc1cnc[nH]1)C(=O)N[C@@H](CC(N)=O)C(=O)N[C@@H](Cc1ccccc1)C(=O)O)C(C)C)C(C)C	21.2%	nt	nt	3.9%	nt
CC(Sc1nnc(-c2cccnc2)o1)C(=O)NC1CCCCC1 (stereo not given)	nt	-22.9%	-4.2%	nt	7.4
COc1cc(C2(c3ccc(O)c(OC)c3)C(=O)Nc3c(C)cc(Br)cc32)ccc1O	nt	-12.4%	?	nt	-102.2*
CCc1ccc2c(c1)c(N=NC1=NC(=O)CS1)c(O)n2CC	11.2µM*	-1.5%[9.22 µM]	10.5%	?	-6.1

Screening results deposited in PubChem BioAssay by National Center for Advancing Translational Sciences (NCATS).
